Measurements published in PubChem BioAssay (NCI).
This is part of a sample that, as a whole, favours compounds with a hit. Of some 83,000 tested, about 20% had one in any assay.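 Method: cells in 96-well plates; compound added at one concentration; 48 h incubation; percent growth measured; values under 10 scored active.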 The source made the active and inactive calls.

Assays:
Experiment in all cases: NCI-60 one-dose screen, 48 h (100 = growth as untreated, 0 = no growth, -100 = all killed)
Conditions in all cases: 10 µM
K-562 leukemia = test system: K-562 leukemia
MALME-3M melanoma = test system: MALME-3M melanoma
MDA-MB-231 breast = test system: MDA-MB-231 breast
RXF 393 renal = test system: RXF 393 renal
SF-268 CNS = test system: SF-268 CNS
SF-295 CNS = test system: SF-295 CNS
SF-539 CNS = test system: SF-539 CNS
UACC-257 melanoma = test system: UACC-257 melanoma
M14 melanoma = test system: M14 melanoma
HCT-15 colon = test system: HCT-15 colon
HT29 colon = test system: HT29 colon
SNB-75 CNS = test system: SNB-75 CNS
SNB-19 CNS = test system: SNB-19 CNS
U251 CNS = test system: U251 CNS
PC-3 prostate = test system: PC-3 prostate
SK-MEL-5 melanoma = test system: SK-MEL-5 melanoma
UACC-62 melanoma = test system: UACC-62 melanoma
LOX IMVI melanoma = test system: LOX IMVI melanoma
SK-MEL-28 melanoma = test system: SK-MEL-28 melanoma
SK-MEL-2 melanoma = test system: SK-MEL-2 melanoma

Measured: growth

COc1ccc(C2=Nc3c(C)nn(-c4ccccc4)c3NC(c3ccc(Oc4ccnc5cc(Cl)ccc45)c(OC)c3)C2)cc1 (stereo not given)
inactive: K-562 leukemia 62.2% | MALME-3M melanoma 95.6% | MDA-MB-231 breast 58% | RXF 393 renal 80.4% | SF-268 CNS 78.8% | SF-295 CNS 93.1% | SF-539 CNS 92.2% | UACC-257 melanoma 98.3% | M14 melanoma 95.1% | HCT-15 colon 62.9% | HT29 colon 56.2% | SNB-75 CNS 62.3% | SNB-19 CNS 78.6% | U251 CNS 86.7% | PC-3 prostate 54.8% | SK-MEL-5 melanoma 89.4% | UACC-62 melanoma 75.9% | LOX IMVI melanoma 89.3% | SK-MEL-28 melanoma 95.1% | SK-MEL-2 melanoma 90.9%

COc1cc(Cl)cc(-c2nn(-c3cccc(NC(=O)Nc4cc(C(F)(F)F)cc(C(F)(F)F)c4)c3)cc2-c2ccncc2)c1
active: K-562 leukemia 6.4% | MALME-3M melanoma -19.2% | MDA-MB-231 breast -75% | RXF 393 renal -29.3% | SF-295 CNS -43.2% | SF-539 CNS -17.7% | UACC-257 melanoma -25.6% | M14 melanoma 1.22% | HCT-15 colon 6.21% | HT29 colon 3.93% | U251 CNS -58% | PC-3 prostate -6.27% | SK-MEL-5 melanoma -79.4% | UACC-62 melanoma -21.2% | LOX IMVI melanoma -24% | SK-MEL-28 melanoma 6.55% | SK-MEL-2 melanoma -38.1%
inactive: SF-268 CNS 14.2% | SNB-75 CNS 11.3% | SNB-19 CNS 26.1%

C#Cc1ccc(-n2c(/C=C/c3cc(OC)cc(OC)c3)nc3ncccc3c2=O)cc1
inactive: K-562 leukemia 75.3% | MALME-3M melanoma 83.2% | MDA-MB-231 breast 53.5% | RXF 393 renal 64.8% | SF-268 CNS 65.3% | SF-295 CNS 75.7% | SF-539 CNS 87.8% | UACC-257 melanoma 66.3% | M14 melanoma 81.2% | HCT-15 colon 82.8% | HT29 colon 100% | SNB-75 CNS 55% | SNB-19 CNS 98% | U251 CNS 72% | PC-3 prostate 68.5% | SK-MEL-5 melanoma 60.7% | UACC-62 melanoma 85.8% | LOX IMVI melanoma 76.2% | SK-MEL-28 melanoma 96.7% | SK-MEL-2 melanoma 53.7%

O=C(Nc1ccc(Cl)c([N+](=O)[O-])c1)Nc1nc2ccccc2s1
inactive: K-562 leukemia 74.9% | MALME-3M melanoma 67.6% | MDA-MB-231 breast 86.2% | RXF 393 renal 113% | SF-268 CNS 106% | SF-295 CNS 71% | SF-539 CNS 83.6% | UACC-257 melanoma 91.8% | M14 melanoma 88.7% | HCT-15 colon 92.3% | HT29 colon 87.3% | SNB-75 CNS 94.2% | SNB-19 CNS 84.2% | U251 CNS 84% | PC-3 prostate 49.9% | SK-MEL-5 melanoma 74.3% | UACC-62 melanoma 70% | LOX IMVI melanoma 91.4% | SK-MEL-28 melanoma 98.8% | SK-MEL-2 melanoma 102%

CC1(C)CCC(=NNC(N)=S)CC1
inactive: K-562 leukemia 94.6% | MALME-3M melanoma 107% | MDA-MB-231 breast 116% | RXF 393 renal 115% | SF-268 CNS 103% | SF-295 CNS 88.2% | SF-539 CNS 98.1% | UACC-257 melanoma 102% | M14 melanoma 113% | HCT-15 colon 98.8% | HT29 colon 95.1% | SNB-75 CNS 88.2% | SNB-19 CNS 108% | U251 CNS 105% | PC-3 prostate 109% | SK-MEL-5 melanoma 111% | UACC-62 melanoma 103% | LOX IMVI melanoma 89% | SK-MEL-28 melanoma 115% | SK-MEL-2 melanoma 130%

N#Cc1ncc(-c2ccc(C(F)(F)F)cc2)c(NCc2cc(C(F)(F)F)cc(C(F)(F)F)c2)n1
active: SF-295 CNS 4.36% | HCT-15 colon 7.65% | HT29 colon 9.29% | PC-3 prostate 1.54% | SK-MEL-2 melanoma -2.7%
inactive: K-562 leukemia 16.1% | MALME-3M melanoma 10.1% | MDA-MB-231 breast 39.4% | RXF 393 renal 35.8% | SF-268 CNS 56.8% | SF-539 CNS 66.4% | UACC-257 melanoma 28.7% | M14 melanoma 40% | SNB-75 CNS 37.9% | SNB-19 CNS 29.8% | U251 CNS 27.3% | SK-MEL-5 melanoma 75.3% | UACC-62 melanoma 19.4% | LOX IMVI melanoma 14.9% | SK-MEL-28 melanoma 39.3%

COc1ccc(-c2nc(-c3nc4cc(Cl)c(F)cc4[nH]3)c3ccccn23)cc1
inactive: K-562 leukemia 40.3% | MALME-3M melanoma 97.4% | MDA-MB-231 breast 57.5% | RXF 393 renal 87.8% | SF-268 CNS 75.3% | SF-295 CNS 45.1% | SF-539 CNS 92.8% | UACC-257 melanoma 61.9% | M14 melanoma 66.2% | HCT-15 colon 59.5% | HT29 colon 31.5% | SNB-75 CNS 66.2% | SNB-19 CNS 55.5% | U251 CNS 62.5% | PC-3 prostate 34.6% | SK-MEL-5 melanoma 59.4% | UACC-62 melanoma 74.5% | LOX IMVI melanoma 65.9% | SK-MEL-28 melanoma 91.8% | SK-MEL-2 melanoma 50%
